Only some compounds are listed: those with a hit (about 19% of all), similar ones and a draw of the others.
TDP1 cell noCPT = qHTS for Inhibitors of human tyrosyl-DNA phosphodiesterase 1 (TDP1): qHTS in cells in absence of CPT. DT40 Tdp1-/- hTDP1 cells, no CPT, ATP luminescence, 48 h. AID 686978, 2013. 420,000 tested, 15% active. Potency, µM (series often up to 46.2 µM), without a hit: at the top dose activity change, negative = growth inhibition, hits mostly inhibitors; note: potency is the fitted concentration of half-maximal effect; nearly all actives have a fitted effect of over 55% in size
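No-CPT arm: Tdp1-/-;hTDP1 DT40 cells (400/well) plus compounds, incubated ≥48 hr at 37 °C. Readout CellTiter-Glo luminescence.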
ELG1 repair inh = inhibitors of ELG1-dependent DNA repair in HEK293T cells; Potency, µM (titrated, usually from 46.1 µM), inactives show at the highest dose activity change, negative = inhibition, usual class: inhibitors; AID 504467; HEK293T ELG1-luciferase reporter, luminescence, 16 h; DNA damage induced by 5-fluorouridine; 330,000 tested, 2.3% active; note: potency is the fitted concentration of half-maximal effect; nearly all actives have a fitted effect of over 55% in size
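In this reporter screen, reduction of luminescence relative to DMSO vehicle indicated activity. Compounds and 5-fluorouridine were added together to 2,000 cells per well, incubated for 16 hr at 37 °C, then developed with ONE-Glo.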
DT40 TDP1 CPT = growth inhibition of DT40 Tdp1-/-;hTDP1 cells with camptothecin (screen for TDP1 inhibitors). 420,000 tested, 12% active. Potency, µM (series often up to 46.2 µM), for inactives: at the top dose activity change, negative = growth inhibition, hits mostly inhibitors. AID 686979. chicken DT40 Tdp1-/-;hTDP1 cells + 20 nM CPT, ATP luminescence, 48 h; note: potency is the fitted concentration of half-maximal effect; nearly all actives have a fitted effect of over 55% in size
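Chicken DT40 Tdp1-/- cells stably complemented with human TDP1 were seeded at 400 cells/well in medium containing 20 nM camptothecin, exposed to pin-transferred compounds, and grown at 37 °C for at least 48 hr. Viability was read as ATP luminescence.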
HT1080NT lethal = kills 2HG-producing HT-1080-NT fibrosarcoma cells; AID 686970; Potency, µM (top dose mostly 46.1 µM), inactives show at the top dose activity, negative = less viability, usual class: cytotoxic; 360,000 tested, 1.6% active; HT-1080-NT fibrosarcoma viability, CellTiter-Glo ATP luminescence, 48 h;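 note: NT is the 2HG producing partner of a matched IDH1 knockdown line; potency is the fitted concentration of half-maximal effect; 0% = DMSO-treated cells and -100% = media-only wells without cells; nearly all actives have a fitted effect of over 55% in size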
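Toxicity toward the 2HG-producing NT line was scored as %Activity, normalised to DMSO and no-cell wells, from CellTiter-Glo luminescence after 48 hours' treatment.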
HT1080 IDH1KD tx = HT-1080 IDH1 knockdown cell toxicity (counter line); HT-1080 IDH1 knockdown viability, ATP luminescence, 48 h; Potency, µM (top dose mostly 46.1 µM), for the others: at the top dose activity, negative = toxicity, most hits filed as cytotoxic; 360,000 tested, 2% active; AID 686971;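 note: potency is the fitted concentration of half-maximal effect; 0% = DMSO wells and -100% = cell-free medium wells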
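CellTiter-Glo luminescence after 48 h compound exposure at 37 degrees C of IDH1-knockdown HT-1080 cells in 5% FBS RPMI. %Activity scaled between DMSO wells and cell-free media wells, with curves fitted and assigned curve classes.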
IL-1B inflam inh = inflammasome signaling inhibition, IL-1 beta readout; THP-1 LPS/ATP IL-1B secretion, AlphaLISA, 16 h; active compounds read low; activity change, % at 57.5 µM; 360,000 tested, 4.7% active; in the data active = activity change below about -50%; inconclusive = mostly about -30% to -49%
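THP-1 cells pretreated 1 hr with compounds (up to 57.5 uM final), then stimulated with LPS (250 ng/mL final) plus ATP (1.25 mM final); secreted IL-1B measured by AlphaLISA after 16 hr, decreased signal indicating inhibition.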
* = called active by the depositor; i = inactive; ? = inconclusive; . = no result given; [ ] = another dose, or the depositor's remark. Unless noted, calls come from the whole dose curve; as a rule, active = well fitted curve in the direction sought with a large enough effect; inconclusive = small, poorly fitted or top-dose-only effect, or another doubt; inactive = no such curve, though single readings can be large; an effect the other way counts as inactive or inconclusive. Unless noted, % is set by controls: 0 for no effect and ±100 for the full control effect.

SMILES	TDP1 cell noCPT	ELG1 repair inh	DT40 TDP1 CPT	HT1080NT lethal	HT1080 IDH1KD tx	IL-1B inflam inh
CCCCOc1ccccc1C1C(C(=O)OC)=C(C)N(C)C(C)=C1C(=O)OC	23.1µM*	-19.5%	?	5.8%	-2.8%	-16.5
CC(=O)c1ccc(N2C(=O)N(Cc3ccc(F)cc3)c3ccccc3S2(=O)=O)cc1	16.4µM*	.	20.6µM*	.	.	.
CC(C)(C)C1=CC=C(C(C)(C)C)C(=O)C1=O	.	-2.2%	.	.	.	.
COc1cc2nc(NCCCN3CCN(C)CC3)n3nc(-c4ccccc4)nc3c2cc1OC	?	-26.7%	?	16.4µM*	?	-110.2*
CCN(CC)c1cc(C)c(/C=C/c2ccnc3ccccc23)cc1C	12.6µM*	.	10µM*	.	.	.
COc1ccc([C@H]2N[C@]3(CCCN(Cc4ccc(Br)cc4)C3=O)[C@H]3C(=O)N(C)C(=O)[C@@H]23)cc1	?	.	-22.1%	0.7%	-0.4%	-5.1
O=C(c1ccc(-c2nnc(-c3ccccc3)o2)cc1)N1CCCCCC1	17.8µM*	?	10µM*	1.5%	-3.6%	-6.0
c1ccc2[nH]c(-c3cnco3)cc2c1	19.6%	-10.6%	4.7%	-2.0%	-9.3%	23.0
CC(=O)N1CCC2(CC1)CCN(c1ncccn1)CC2	-20.8%	.	8.2%	.	.	.
Fc1ccc(CNc2nc3c(-c4ccc(F)cc4)nnn3c3ccccc23)cc1	1.8%	.	8.0%	.	.	.
CCOc1ccc(S(=O)(=O)N2CCc3ccccc3C2)cc1	2.0%	-2.0%	-5.5%	-1.0%	-10.7%	0.6
COc1ccc(-c2[nH]c(-c3ccc(F)cc3)nc2SCC(=O)Nc2ccc(OC)c(OC)c2)cc1	?	.	16.4µM*	.	.	.
O=C(Cc1ccc(F)cc1)N/N=C/c1ccccn1	-17.4%	4.9%	-19.2%	-10.0%	-12.7%	-12.6
CCN(CC)c1ccc(/C=C/c2c(C)cnc3ccccc23)cc1	11.2µM*	.	?	.	.	.
COc1cc2ncnc(NCc3ccc(Cl)cc3)c2cc1OC	?	?	?	0.7%	-0.8%	-2.6
CC[C@]12c3[nH]c4ccc(OC)cc4c3CCN1C(=O)C(CC(=O)NCCCOC)C[C@@H]2C(=O)N1CCN(C(=O)C2CC2)CC1 (stereo partly drawn)	3.0%	13.6%	?	0.8%	3.5%	-1.8
CCOC(=O)C1=C(COC(=O)C(CC)c2ccccc2)NC(=O)NC1C (stereo not drawn)	-4.4%	5.8%	-18.7%	-0.2%	-1.2%	21.9
NC(=O)c1cc(S(=O)(=O)N2CCCC2)ccc1OCCOc1ccccc1	-22.0%	-26.8%	-5.3%	4.3%	5.5%	-51.1*
CCN(CC)c1ccc(C(=O)NNC(=O)C2CSC3(C)CCC(=O)N23)cc1 (stereo not drawn)	4.3%	10.1%	-3.6%	-1.8%	3.1%	-12.9
CCOc1ncccc1C(=O)OC(C)C(=O)Nc1ccc(N2CCOCC2)cc1 (stereo not drawn)	-5.6%	0.0%	5.3%	7.2%	0.0%	12.6
O=C(/C=C/c1cn(-c2ccccc2)nc1-c1cccnc1)NCCN1CCOCC1	?	0.7%	-25.5%	4.2%	-0.4%	-17.3
COc1ccc(OC)c(CN2CCCC(c3nc(-c4ccncc4)ncc3-c3ccccc3C)C2)c1 (stereo not drawn)	-1.1%	.	-1.0%	.	.	.
CCOC(=O)C1CCN(c2cc3c(cc2NC(=O)c2ccccc2)n(C)c(=O)n3C)CC1	8.2µM*	?	20.6µM*	-8.1%	4.7%	9.1
Cc1cc2c(cc1C)NC(CC(=O)Nc1cccc(Cl)c1)C(=O)N2 (stereo not drawn)	?	.	16.4µM*	.	.	.
COc1cccc2cc(-c3csc(-c4ccc(Cl)cc4)n3)c(=O)oc12	-5.1%	.	-8.5%	.	.	.
SMILES	TDP1 cell noCPT	ELG1 repair inh	DT40 TDP1 CPT	HT1080NT lethal	HT1080 IDH1KD tx	IL-1B inflam inh
CC1(C(=O)NS(C)(=O)=O)CCN1C(=O)Cc1ccc(-c2ccccc2)cc1 (stereo not drawn)	-4.0%	.	-10.5%	?	9.3%	5.2
C=C[C@H](CC(C)C)N(Cc1ccccc1)S(=O)(=O)N(Cc1ccccc1)[C@@H](C=C)CC(C)C	14.6µM*	15.7%	13µM*	1.1%	14.4%	11.9
CC1(C(=O)NC2CCCC2)CCC(=O)N1CCCn1ccnc1 (stereo not drawn)	-0.7%	.	-11.8%	9.8%	19.1%	30.9
CC(C)[C@@H](C(=O)N1CCN(Cc2ccc3c(c2)OCO3)CC1)n1nnc2ccccc2c1=O	13µM*	-13.8%	20.6µM*	1.2%	-7.9%	0.0
CC(CNC(=O)[C@@H](Cc1ccccc1)NC(=O)CC[C@H]1O[C@@H](n2ccc(=O)[nH]c2=O)[C@H](O)[C@@H]1O)c1ccccc1 (stereo partly drawn)	36.3%	.	8.3%	22.3%	12.7%	-66.2*
COc1ccc(C2CC(c3c(O)n(C4CCCCC4)c(=O)[nH]c3=O)=Nc3ccccc3S2)cc1 (stereo not drawn)	7.3%	.	6.2%	.	.	.
CCN(CC)C(=O)/C(C#N)=C/c1cc(O)c(O)c([N+](=O)[O-])c1	-18.9%	.	-17.8%	.	.	.
CCOC(=O)c1nc(Nc2ccccc2)c2ccccc2n1	?	?	?	-3.3%	10.5%	-20.9
C#CC(=O)N(c1cccc(OC)c1)C(C(=O)NC1CCCC1)c1cccs1 (stereo not drawn)	2.31µM*	20.6µM*	1.03µM*	0.251µM*	39.8µM*	-101.8*
CCOC(=O)N1CCN(CC(O)COc2ccccc2C(C)CC)CC1 (stereo not drawn)	-8.5%	9.0%	-4.3%	12.1%	2.4%[9.24 µM]	-1.9
CCOc1ccc(/C=N/NC(=O)c2c(-c3ccccc3)noc2C)cc1	-29.7%	?	13.9%	18.6%	14.7%	41.4
COc1ccccc1/C=C/C=N/n1c(-c2n[nH]c3c2CCC3)n[nH]c1=S	13µM*	?	?	-2.3%	?	-22.7
CC1=Nc2cc(C(=O)NCCCN3CCN(C)CC3)ccc2Sc2ccc(C)cc21	18.4µM*	19.1%	?	-24.2%	-12.7%	-2.3
CN(C)c1ccc(NC(=O)Nc2ccc3c(c2)c(=O)n(C)n3-c2ccccc2)cc1	20.6µM*	.	?	16.4µM*	?	-23.6
Cc1ccc2c(c1)CN(CCNC(=O)c1cc3ccccc3oc1=O)CC(C)O2 (stereo not drawn)	-7.9%	.	9.8%[9.04 µM]	.	.	.
CC[C@]12c3[nH]c4cc(-c5ccco5)ccc4c3CCN1C(=O)[C@@H](CC(=O)NCC13CC4CC(CC(C4)C1)C3)C[C@@H]2C(=O)N1CCN(C(=O)c2ccco2)CC1	20.6µM*	-23.5%	9.2µM*	?	?	-54.4*
